The results in this text go back to PubChem BioAssay (NCI).

What all share (assay): NCI-60 one-dose screen, 48 h (100 = growth as untreated, 0 = no growth, -100 = all killed)
Details in all cases: 10 µM unless noted

Assay [1] has as its system DU-145 prostate.
For assay [2], the system named is K-562 leukemia.
For assay [3], the system named is MDA-MB-231 breast.
Assay [4] deals with RXF 393 renal.
Assay [5] has as its system SF-268 CNS.
For assay [6], the system named is SF-295 CNS.
The subject of assay [7] is SF-539 CNS.
Assay [8] relates to UACC-257 melanoma.
The test system of assay [9] is M14 melanoma.
For assay [10], the system named is MALME-3M melanoma.

Compounds without any hit were thinned out: in the full panel of roughly 83,000, 20% have a hit.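 Activity criterion: percent growth below 10, measured after cells in 96-well plates were exposed to a single compound concentration for 48 hours.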 A number with no mark means an inactive call. Activity calls are given as the source filed them.

Take `O=C(Nc1ccccc1O)c1ccc(NS(=O)(=O)c2cccc3cccnc23)cc1`: the growth in [1] is 49.1%; in assay [2] it was 23.8%; in assay [3], 64%; in assay [4] it was 69.8%; in [5] it was 44%; in assay [6], 62.9%. For the same compound, the growth is 41.4% in [7], 26.8% in assay [8] and 41.1% in assay [9].

For the compound `NC(=O)c1cc(I)ccc1NC(=O)COc1ccccc1`, the growth in assay [1] is 25%; in [2], 8.23% (active); in assay [3] it was 27.6%; in assay [4] it was 8.03% (active); in assay [5], 46.4%; in assay [6] it was 12.6%. For the same compound, the growth in [7] was -33.6% (active); in assay [8] it was 61.4%; in assay [9], 0.806% (active).

In the case of `Oc1ccccc1/C=N/Nc1nc2ccccc2s1`, the growth in assay [1] was 48%; in assay [2] it was 41%; in assay [3], 37.7%; in assay [4] it was 86.3%; in [5], 32.3%; in assay [6], 27.9%. In addition, the growth was 44.6% in [7], 58.7% in assay [8] and 56.6% in assay [9].

Regarding `COc1cccc(OC(=O)c2ccccc2)c1OC(=O)c1ccccc1`, the growth in [1] was 87.7%; in [2], 37.4%; in assay [3] it was 75.4%; in assay [4], 86.3%; in assay [5], 72.4%; in assay [6], 83.6%. For the same compound, the figures for the growth in assay [7], in assay [8] and in assay [9] were 92%, 87% and 47.5%, respectively.

Consider `COc1ccc(NC(=O)COc2ccccc2)c(C(N)=O)c1`, for which the growth in [1] is 23%; in assay [2], 9.36% (active); in assay [3], 44.1%; in assay [4], 2.95% (active); in assay [5], 50.7%; in assay [6], 13.3%. Moreover, the growth is -46.8% (active) in assay [7], 61.7% in [8] and 3.47% (active) in assay [9].

Consider `CC(=O)Nc1ccc(S(=O)(=O)N/N=C\c2ccc(Cl)c(Cl)c2)cc1`, for which the growth in [1] is 110%; in assay [2], 116%; in assay [3] it was 110%; in assay [4] it was 123%; in [5], 100%; in assay [6] it was 108%. Besides, the values for the growth in assay [7], in assay [8] and in assay [9] were 111%, 103% and 102%, respectively.

For the compound `Cn1c2ccccc2c2nn(Cc3ccccc3)c(=O)nc21`, the growth in [1] is 113%; in assay [2] it was 109%; in [3], 103%; in [4] it was 103%; in [5], 103%; in [6] it was 97.4%. For the same compound, the growth in assay [7] is 99.7%; in assay [8] it was 101%; in assay [9], 104%.

For `O=C1C(Cl)=C(NCCCN2CCOCC2)C(=O)c2ccccc21`, the growth is 126% in assay [1]; 60.3% in assay [2]; 97.3% in assay [3]; 108% in [4]; 106% in [5]; 109% in assay [6]. In addition, the growth in assay [7] is 125%; in assay [8] it was 73.3%; in assay [9], 101%.

With `Cc1ccc(S(=O)(=O)N2C/C(=C\c3cc(F)cc(F)c3)C(=O)/C(=C/c3cc(F)cc(F)c3)C2)cc1`, the growth in [1] is -61.3% (active); in assay [2], 2.14% (active); in [10], -62.9% (active); in [3], -29.7% (active); in assay [5] it was -40.6% (active); in [7], -39.6% (active). The growth in assay [9] was -50.1% (active).

Turning to `CS(=O)(=O)Nc1cccc(C(=O)NCc2ccc(N3CCOCC3)cc2)c1`, the growth was 103% in assay [1]; 92.4% in [2]; 111% in assay [10]; 121% in assay [3]; 97.9% in assay [5]; 103% in assay [7]. Moreover, the growth in [9] is 99.2%.

In the case of `COc1cc(NC(=O)COc2ccccc2)c(C(N)=O)cc1OC`, the growth in assay [1] is 23.6%; in [2], 7.84% (active); in assay [3] it was 51.2%; in [4], 6.01% (active); in assay [5], 53.4%; in assay [6], 7.73% (active). Moreover, the results for the growth in assay [7], in assay [8] and in assay [9] were -23.9% (active), 51.3% and 16.8%, respectively.

Take `CCC12CCC3c4ccc(O)cc4CCC3C1CC(O)C2O` (centres undefined): the growth was 103% in [1]; 23.7% in assay [2]; 70.1% in [10]; 98.6% in assay [4]; 103% in assay [5]; 58.1% in [6]. Moreover, the growth in assay [7] was 80.6%; in [8], 67.4%; in [9], 55%.

As to `N#CCCN1CCN(CCC#N)C1=S`, the growth in assay [1] was 110%; in [2], 109%; in assay [3], 99.6%; in assay [4], 124%; in [5], 99.4%; in assay [6] it was 93.3%. Moreover, the results for the growth in [7], in [8] and in assay [9] were 101%, 99.8% and 96.6%, respectively.

Turning to `COC(=O)/C=C1/CCC2C3CCC4=CC(=O)C(Br)CC4(C)C3C(=O)CC12C` (centres undefined), the growth in [1] was 75%; in [2], 48.9%; in [3], 78%; in assay [4], 59.9%; in assay [5], 95.6%; in assay [6] it was 95.4%. In addition, the growth in assay [7] is 97.4%; in assay [9], 59.9%.

Take `CCSc1nnc2c3cc(Br)ccc3n(C)c2n1`: the growth was 119% in assay [1]; 118% in [2]; 93.3% in assay [3]; 116% in [4]; 107% in assay [5]; 93.7% in [6]. Also, the values for the growth in assay [7], in assay [8] and in assay [9] were 106%, 105% and 98.4%, respectively.

In the case of `CCCCNNC(=O)c1ccc(Br)cc1`, the growth in assay [1] was 50.9%; in assay [2], 29.9%; in assay [3] it was 76.1%; in assay [4] it was 69.5%; in assay [5], 56.4%; in [6], 38.4%. Moreover, the growth is 61.4% in assay [7], 16.3% in [8] and 42% in [9].

Consider `CNc1ccc(Br)cc1-c1n[nH]c(=O)[nH]c1=O`, for which the growth was 122% in assay [1]; 103% in assay [2]; 110% in assay [10]; 94.2% in [3]; 111% in [5]; 79.6% in assay [6]. Further, the growth in assay [7] was 103%; in assay [9] it was 100%.

Turning to `NC(=O)c1cc(Cl)ccc1NC(=O)COc1ccccc1`, the growth in assay [1] is 60.4%; in [2], 18.1%; in [3], 77.4%; in [4], 55%; in [5] it was 66.2%; in assay [7] it was 18.2%. The results for the growth in assay [8] and in assay [9] were 84.4% and 28.2%, respectively.

Consider `COc1cccc(OC)c1OC(=O)c1ccccc1`, for which the growth in assay [1] is 119%; in assay [2], 105%; in assay [10], 106%; in assay [4], 109%; in [5], 111%; in assay [6], 79.5%. The growth in assay [7] is 99.1%; in [8] it was 99.5%; in [9] it was 109%.

For the compound `CCN(c1ccc(C(=O)N2CCN(c3ccccc3)CC2)cc1)S(C)(=O)=O`, the growth was 108% in [1]; 96.4% in [2]; 94.2% in assay [10]; 119% in assay [3]; 98.7% in assay [5]; 103% in assay [7]. In [9], the growth is 104%.

For the compound `COc1ccc(Nc2nc(NCCNc3ccnc4cc(Cl)ccc34)nc(N3CCOCC3)n2)cc1`, the growth is 67.7% in assay [1]; 6.77% (active) in assay [2]; -80.2% (active) in assay [10]; 25.2% in assay [3]; 58.3% in assay [5]; 38.1% in assay [7]. Besides, the growth in assay [9] was 19.9%.

For `Cn1c2ccccc2c2nn(C(=O)c3ccccc3)c(=O)nc21`, the growth in [1] was 118%; in assay [2], 112%; in assay [3], 120%; in assay [4], 101%; in [5], 111%; in assay [6], 98.2%. Further, the growth was 106% in assay [7], 118% in assay [8] and 104% in [9].

`COc1c(Cl)ccc2c(-c3nc4cc(Cl)c(F)cc4s3)cc(=O)oc12`: the growth was 97.1% in assay [1]; 64.9% in [2]; 65% in assay [3]; 92.3% in assay [4]; 29.5% in assay [5]; 97.7% in [6]. The growth in assay [7] is 90%; in [8], 91.6%; in [9] it was 95.5%.

As to `Cc1ccc(C(=O)Nc2ccccc2N)cc1`, the growth in [1] was 73.5%; in [2] it was 62.5%; in [3] it was 69.7%; in [4], 84.6%; in [5], 69.6%; in [6] it was 62.5%. Also, the growth was 68.1% in assay [7], 68% in assay [8] and 77.5% in [9].

Turning to `CC1=C(C/C=C(\C)CCC[C@H](C)CCC[C@H](C)CCCC(C)C)C(=O)c2ccccc2C1=O`, the growth in [1] was 120%; in assay [10], 102%; in [3], 106%; in assay [4] it was 119%; in [5], 108%; in [6], 101%. The growth in [7] is 96.4%; in assay [8], 98.2%; in assay [9], 104%.

With `CCCCCCCCCCCCCCCC[N+]1(C)CCOCC1`, the growth is 28.7% in assay [1]; -2.82% (active) in [10]; -7.42% (active) in assay [3]; -79.9% (active) in assay [4]; -34.5% (active) in assay [5]; 19.8% in [6]. For the same compound, the values for the growth in assay [7], in assay [8] and in [9] were -1.77% (active), 49.4% and 1.49% (active), respectively.

As to `O=[N+]([O-])c1ccc(O)c2ncccc12`, the growth is 75.8% in [1]; 52.2% in assay [10]; 46% in assay [3]; 92.4% in assay [4]; 50.2% in [5]; 24.5% in [6]. The growth in assay [7] was 42.2%; in [8], 73.6%; in assay [9] it was 47.3%.

For `COc1ccc(OC2=C(C#N)C(=N)N3c4ccccc4Sc4ccccc4C3N2)cc1` (centres undefined), the growth in assay [1] was 99.7%; in assay [2], 148%; in assay [3], 60.8%; in [4], 78%; in assay [5], 89.2%; in assay [7], 91.5%. Also, the growth in assay [8] was 115%; in assay [9], 105%.

As to `O=C1NC(=O)C(CSc2ccccc2)(c2ccccc2)N1` (centres undefined), the growth in assay [1] is 123%; in assay [2] it was 104%; in assay [3], 104%; in [4] it was 103%; in assay [5], 123%; in assay [7] it was 113%. Moreover, the growth in assay [8] was 93.6%; in assay [9], 105%.

`Brc1ccc(Br)nn1`: the growth in [1] was -91% (active); in assay [10], -91% (active); in [3], -65.6% (active); in assay [4], -89.8% (active); in assay [5], -74.4% (active); in [6], -10.9% (active). For the same compound, the figures for the growth in assay [7], in [8] and in assay [9] were -53.1% (active), -68.4% (active) and -76.4% (active), respectively.

For the compound `O=C(O)C[C@H](O)C[C@H](O)/C=C/c1c(C2CC2)nc2ccccc2c1-c1ccc(F)cc1`, the growth in [1] is 113%; in assay [10] it was 104%; in assay [3] it was -47.7% (active); in assay [4], 63.5%; in [5], 31.9%; in assay [6], 22.9%. The growth in assay [7] is 81.2%; in [8], 95.5%; in assay [9] it was 90.8%.

As to `Clc1ccc(C2=Nc3cccc4cccc(c34)N2)cc1Cl`, the growth is 110% in [1]; 102% in assay [10]; 97.4% in assay [3]; -5.75% (active) in assay [4]; 112% in assay [6]; 108% in assay [7]. Besides, the growth in assay [8] is 93.6%; in [9], 103%.
